Inconclusive results are not listed. The source made the active and inactive calls. Calls come from the whole dose curve; as a rule, active = well fitted curve in the direction sought with a large enough effect; inconclusive = small, poorly fitted or top-dose-only effect, or another doubt; inactive = no such curve, though single readings can be large; an effect the other way counts as inactive or inconclusive.
How the values were obtained:
TAB165 = experiment: qHTS profiling for inhibitors of Plasmodium falciparum proliferation (AID 504749);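 note: 0% = DMSO vehicle and full inhibition = artemisinin control; nearly all actives have a fitted effect of over 60% in size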; settings: P. falciparum in erythrocytes, SYBR Green DNA, 72 h; series mostly up to 28.7 µM
How it was run: (§1)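 Parasite proliferation within erythrocytes, 72 h exposure. Endpoint: SYBR Green I fluorescence after overnight lysis at room temperature. Controls: 0.29 uM artemisinin, DMSO.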

W2 = experiment: as above; settings: P. falciparum in erythrocytes, SYBR Green DNA, 72 h; series mostly up to 28.7 µM
How it was run: as §1

CRL-7250 = normal cell line; experiment: Cytotoxic Profiling of Annotated Libraries Using Quantitative High-Throughput Screening (AID 1296008); settings: Five cell lines viability, CellTiter-Glo ATP luminescence, 48-72 h; max response: hits give low values; note: nearly all actives have a fitted effect of over 60% in size; for max response: % is set by controls: 0 for no effect and ±100 for the full control effect
How it was run: (§2)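 Compounds were pin-transferred onto cells and incubated 48 or 72 hr at 37 degree Celsius, 95% humidity. CellTiter-Glo was added, plates sat 10 min at room temperature, then ATP-coupled luminescence was imaged as the viability read-out.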

HEK293 = experiment: as above; settings: Five cell lines viability, CellTiter-Glo ATP luminescence, 48-72 h; max response: hits give low values
How it was run: as §2

HaCat [1] = experiment: as above; settings: Five cell lines viability, CellTiter-Glo ATP luminescence, 48-72 h; max response: hits give low values
How it was run: as §2

KB-3-1 = experiment: as above; settings: Five cell lines viability, CellTiter-Glo ATP luminescence, 48-72 h; max response: hits give low values
How it was run: as §2

NIH3T3 [2] = experiment: as above; settings: Five cell lines viability, CellTiter-Glo ATP luminescence, 48-72 h; max response: hits give low values
How it was run: as §2

HACAT [3] = experiment: qHTS assay to identify novel small-molecules to repurpose for Merkel cell carcinoma treatment (AID 1296009); settings: MCC and control cell lines, CellTiter-Glo viability, 72 h; at 44.8 µM (top of the series) unless noted; note: nearly all actives have a fitted effect of over 60% in size; for activity change, negative = cytotoxicity: % is set by controls: 0 for no effect and ±100 for the full control effect
How it was run: (§3)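 qHTS format: cells treated with library compounds in DMSO across 8 (NPC) or 11 (MIPE) concentrations. Readout after 72 hr at 37 degree celsius was CellTiter-Glo luminescence.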

HEK293T = experiment: as above; settings: MCC and control cell lines, CellTiter-Glo viability, 72 h; at 44.8 µM (top of the series) unless noted
How it was run: as §3

MCC-13 = experiment: as above; settings: MCC and control cell lines, CellTiter-Glo viability, 72 h; series mostly up to 46 µM
How it was run: as §3

MCC-26 = experiment: as above; settings: MCC and control cell lines, CellTiter-Glo viability, 72 h; series mostly up to 46 µM
How it was run: as §3

MKL-1 = experiment: as above; settings: MCC and control cell lines, CellTiter-Glo viability, 72 h; series mostly up to 46 µM
How it was run: as §3

MKL-2 = experiment: as above; settings: MCC and control cell lines, CellTiter-Glo viability, 72 h; series mostly up to 46 µM
How it was run: as §3

NIH3T3 [4] = experiment: as above; settings: MCC and control cell lines, CellTiter-Glo viability, 72 h; at 44.8 µM (top of the series) unless noted
How it was run: as §3

UISO = experiment: as above; settings: MCC and control cell lines, CellTiter-Glo viability, 72 h; series mostly up to 46 µM
How it was run: as §3

WaGa = experiment: as above; settings: MCC and control cell lines, CellTiter-Glo viability, 72 h; series mostly up to 46 µM
How it was run: as §3

C33A = experiment: Primary qHTS to identify gynecologic anti-cancer compounds using libraries of approved drugs and bioactive compounds (AID 1345084); settings: Gynecologic cancer cell panel viability, ATPlite luminescence, 48 h; series mostly up to 57.5 µM; note: % is set by controls: 0 for no effect and ±100 for the full control effect; nearly all actives have a fitted effect of over 55% in size
How it was run: (§4)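 Cells, 1,000 per well, were allowed to settle for 16 h at 37 C before compound addition. Five concentrations were tested for 48 h, and viability was read by ATPlite luminescence after 15 min at room temperature.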

CAOV3 = experiment: as above; settings: Gynecologic cancer cell panel viability, ATPlite luminescence, 48 h; series mostly up to 57.5 µM
How it was run: as §4

CASKI = experiment: as above; settings: Gynecologic cancer cell panel viability, ATPlite luminescence, 48 h; series mostly up to 57.5 µM
How it was run: as §4

Es-2 = experiment: as above; settings: Gynecologic cancer cell panel viability, ATPlite luminescence, 48 h; series mostly up to 57.5 µM
How it was run: as §4

CC(O)CN(CCN(CC(C)O)CC(C)O)CC(C)O (stereo not drawn)
inactive: Potency (TAB165) | Potency (W2) | max response (CRL-7250) 4.33% | outcome (HEK293) | outcome (HaCat [1]) | max response (KB-3-1) -16.3% | outcome (NIH3T3 [2]) | outcome (HACAT [3]) | outcome (HEK293T) | Potency (MCC-13) | Potency (MCC-26) | Potency (MKL-1) | Potency (MKL-2) | outcome (NIH3T3 [4]) | Potency (UISO) | Potency (WaGa) | Potency (C33A) | Potency (CAOV3) | Potency (CASKI) | Potency (Es-2)

Cc1cc2c(cc1S(N)(=O)=O)S(=O)(=O)CCC2
inactive: Potency (TAB165) | Potency (W2) | max response (CRL-7250) -3.17% | outcome (HEK293) | outcome (HaCat [1]) | max response (KB-3-1) -2.22% | max response (NIH3T3 [2]) -4.64% | outcome (HACAT [3]) | outcome (HEK293T) | Potency (MCC-13) | Potency (MKL-1) | Potency (MKL-2) | Potency (UISO) | Potency (WaGa) | Potency (C33A) | Potency (CAOV3) | Potency (CASKI) | Potency (Es-2)

NC(=O)NC(=O)Cc1ccccc1
inactive: Potency (TAB165) | Potency (W2) | max response (CRL-7250) 3.98% | outcome (HEK293) | outcome (HaCat [1]) | max response (KB-3-1) 5.24% | max response (NIH3T3 [2]) 3.84% | outcome (HACAT [3]) | outcome (HEK293T) | Potency (MCC-13) | Potency (MCC-26) | Potency (MKL-1) | Potency (MKL-2) | Potency (UISO) | Potency (WaGa) | Potency (C33A) | Potency (CASKI) | Potency (Es-2)

Cc1ncc([N+](=O)[O-])n1CC(O)CCl (stereo not drawn)
inactive: max response (CRL-7250) 0.168% | outcome (HEK293) | outcome (HaCat [1]) | max response (KB-3-1) 18% | max response (NIH3T3 [2]) -5.9% | outcome (HACAT [3]) | outcome (HEK293T) | Potency (MCC-13) | Potency (MCC-26) | Potency (MKL-1) | Potency (MKL-2) | Potency (UISO) | Potency (WaGa) | Potency (C33A) | Potency (CASKI) | Potency (Es-2)

CC(O)COc1ccccc1 (stereo not drawn)
inactive: Potency (TAB165) | Potency (W2) | max response (CRL-7250) 2.21% | outcome (HEK293) | outcome (HaCat [1]) | max response (KB-3-1) 5.08% | max response (NIH3T3 [2]) -1.73% | outcome (HACAT [3]) | outcome (HEK293T) | Potency (MCC-13) | Potency (MCC-26) | Potency (MKL-1) | Potency (MKL-2) | Potency (UISO) | Potency (WaGa) | Potency (C33A) | Potency (CAOV3) | Potency (CASKI) | Potency (Es-2)

N[C@@H](CSSC[C@H](N)C(=O)O)C(=O)O
inactive: outcome (CRL-7250) | outcome (HEK293) | outcome (HaCat [1]) | max response (KB-3-1) 4.84% | max response (NIH3T3 [2]) 0.783% | outcome (HACAT [3]) inactive [at 0.588 µM] | outcome (HEK293T) inactive [at 0.588 µM] | activity change, negative = cytotoxicity (MCC-13) 4.94% [at 0.597 µM] | activity change, negative = cytotoxicity (MCC-26) 1% [at 0.597 µM] | activity change, negative = cytotoxicity (MKL-1) 8.58% [at 0.597 µM] | activity change, negative = cytotoxicity (MKL-2) 18.8% [at 0.597 µM] | activity change, negative = cytotoxicity (UISO) 9.88% [at 0.597 µM] | activity change, negative = cytotoxicity (WaGa) 9.72% [at 0.597 µM] | activity change, negative = cytotoxicity (C33A) 7.09% [at 0.462 µM] | activity change, negative = cytotoxicity (CAOV3) -5.94% [at 0.462 µM] | activity change, negative = cytotoxicity (CASKI) 7.1% [at 0.462 µM] | activity change, negative = cytotoxicity (Es-2) -1.97% [at 0.462 µM]
